Data as given in PubChem BioAssay (NCATS).
Where “and” joins values, the source holds several entries; their conditions need not be identical. Equal values may be shown once. Results filed as inconclusive are left out. Calls of active or inactive are those of the source. Unless noted, calls follow the shape of the full dose curve.

Key:
[1] = qHTS profiling of the MIPE4 collection as inhibitors of Plasmodium falciparum (3D7) proliferation (AID 743344; call rule not given here;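 also: scaled between DMSO vehicle wells and 0.29 µM artemisinin as full inhibition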); details: P. falciparum 3D7 in erythrocytes, SYBR Green DNA fluorescence, 72 h; at 28.5 µM unless noted
Method in brief: (§1)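 Erythrocytes infected with P. falciparum (0.3% parasitemia, 2.5% hematocrit) incubated with compounds 72 h at 37 C, 5% CO2. Lysis with saponin/Triton buffer containing SYBR Green I, overnight at room temperature in the dark; DNA fluorescence (485/535 nm) normalised to 0.29 uM artemisinin and DMSO.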

[2] = qHTS profiling of the MIPE4 collection as inhibitors of Plasmodium falciparum (DD2) proliferation (AID 743345; call rule not given here); details: P. falciparum Dd2 in erythrocytes, SYBR Green DNA, 72 h; at 28.5 µM unless noted
Method in brief: as §1

[3] = qHTS profiling of the MIPE4 collection as inhibitors of Plasmodium falciparum (HB3) proliferation (AID 743347; call rule not given here;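 also: plate controls were DMSO vehicle wells for no effect and artemisinin wells for full effect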); details: P. falciparum HB3 in erythrocytes, SYBR Green DNA, 72 h; at 28.5 µM unless noted
Method in brief: as §1

[4] = qHTS for Inhibitors of the Functional Ribonucleoprotein Complex (vRNP) of Lassa (LASV) Arenavirus: LASV Primary Screen - GLuc reporter signal (AID 1347082; calls by dose curve; tested in HEK293 reporter line; also: % is scaled to controls: 0 for no effect and ±100 for the full control effect; nearly all actives have a fitted effect of over 60% in size)
[5] = qHTS for Inhibitors of the Functional Ribonucleoprotein Complex (vRNP) of Lassa (LASV) Arenavirus: Viability assay - alamar blue signal for LASV Primary Screen (AID 1347083; calls by dose curve; tested in HEK293 reporter line; also: % is scaled to controls: 0 for no effect and ±100 for the full control effect; nearly all actives have a fitted effect of over 80% in size)
[6] = qHTS for Inhibitors of the Functional Ribonucleoprotein Complex (vRNP) of Lymphocytic Choriomeningitis Arenaviruses (LCMV): Viability assay - alamar blue signal for LCMV Primary Screen (AID 1347085; calls by dose curve; tested in HEK293 reporter line; also: % is scaled to controls: 0 for no effect and ±100 for the full control effect; nearly all actives have a fitted effect of over 80% in size)
[7] = target: Nucleoprotein (Lymphocytic choriomeningitis virus (strain Armstrong)) (UniProt P09992); test: qHTS for Inhibitors of the Functional Ribonucleoprotein Complex (vRNP) of Lymphocytic Choriomeningitis Arenaviruses (LCMV): LCMV Primary Screen - GLuc reporter signal (AID 1347086); also: % is scaled to controls: 0 for no effect and ±100 for the full control effect; nearly all actives have a fitted effect of over 70% in size
[8] = Primary qHTS for inhibitors of SARS-S pseudo-typed particle cell entry (AID 1479145); also: nearly all actives have a fitted effect of over 45% in size; as to activity change, negative = inhibition: % is scaled to controls: 0 for no effect and ±100 for the full control effect
[9] = Primary qHTS for Huh7 cytotoxicity: counterscreen for inhibitors of MERS-S pseudotyped particle cell entry (AID 1479147); details: outcome: dose series up to 57.1 µM unless noted
[10] = Primary qHTS for inhibitors of MERS-S pseudo-typed particle cell entry (AID 1479149); also: nearly all actives have a fitted effect of over 60% in size; as to activity change, negative = inhibition: % is scaled to controls: 0 for no effect and ±100 for the full control effect
[11] = Primary qHTS for Vero E6 cytotoxicity: counterscreen for inhibitors of SARS-S pseudo-typed particle cell entry (AID 1479150); details: outcome: dose series up to 57.1 µM unless noted; as to activity change, negative = cytotoxicity: % is scaled to controls: 0 for no effect and ±100 for the full control effect
[12] = Cytotoxicity counterscreen for inhibitors of SARS-CoV-2 cell entry (AID 1645845); also: nearly all actives have a fitted effect of over 50% in size
Method in brief: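 48 h compound treatment (after 1 h preincubation), HEK293-ACE2 cells, 37 C/5% CO2; ATP luminescence endpoint; normalized to cell wells and media blanks.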

[13] = Primary qHTS to identify inhibitors of SARS-CoV-2 cell entry (AID 1645846); details: activity change, negative = inhibition: at 57.1 µM (top of the series) unless noted; also: nearly all actives have a fitted effect of over 45% in size
Method in brief: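 HEK293 cells stably expressing human ACE2, pre-treated 1 h with compound, then infected with MLV particles pseudotyped with Wuhan-Hu-1 spike (C-terminal 19-aa truncation). Luciferase luminescence after 48 h at 37 °C, normalised to spike PP and bald PP.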

[14] = Validation screen for inhibitors of Lassa infection (AID 463096); also: % is scaled to controls: 0 for no effect and ±100 for the full control effect
[15] = Inducers of the Endoplasmic Reticulum Stress Response (ERSR) in human glioma: Validation (AID 504836; active = well fitted curve in the direction sought with a large enough effect; also: 0% is about no effect)
Method in brief: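 ERSR induction read as luciferase luminescence (Bright-Glo, 10 min at room temperature) in stably transfected human U87-MG glioma cells exposed to compounds for 16 h, using GRP78 as sensor.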

Chain of Nucleoprotein (Lymphocytic choriomeningitis virus (strain Armstrong)) (P09992 whole entry, looked up): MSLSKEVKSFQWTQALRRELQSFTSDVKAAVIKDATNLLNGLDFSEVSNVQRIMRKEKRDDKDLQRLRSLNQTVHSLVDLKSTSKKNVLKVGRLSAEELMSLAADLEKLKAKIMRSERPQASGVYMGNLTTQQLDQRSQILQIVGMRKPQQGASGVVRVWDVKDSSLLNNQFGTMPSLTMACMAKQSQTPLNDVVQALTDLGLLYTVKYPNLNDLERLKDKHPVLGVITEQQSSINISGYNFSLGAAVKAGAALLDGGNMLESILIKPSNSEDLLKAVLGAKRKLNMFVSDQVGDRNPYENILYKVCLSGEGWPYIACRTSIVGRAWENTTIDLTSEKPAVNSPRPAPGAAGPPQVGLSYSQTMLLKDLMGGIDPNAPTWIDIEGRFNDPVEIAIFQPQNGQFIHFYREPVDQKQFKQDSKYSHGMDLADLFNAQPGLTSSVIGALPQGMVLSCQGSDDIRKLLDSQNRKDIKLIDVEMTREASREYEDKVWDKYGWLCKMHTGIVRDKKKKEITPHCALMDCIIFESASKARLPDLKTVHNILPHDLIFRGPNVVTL

CC(=O)O[C@H]1C[C@@H]2CC[C@H]3[C@H]4C[C@H]([N+]5(C)CCCCC5)[C@@H](OC(C)=O)[C@@]4(C)CC[C@@H]3[C@@]2(C)C[C@H]1[N+]1(C)CCCCC1
-10.4%: activity change, negative = inhibition [13]
88%: parasite growth remaining, % of DMSO control (lower = more inhibition) [2]
73.3%: parasite growth, % of DMSO control [1]
inactive: Potency [4] | Potency [5] | Potency [6] | Potency [7] | Potency [8] | outcome [9] | Potency [10] | outcome [11] | Potency [12] | Potency [13]
72.7%: growth, % of control [3]

CCOC(=O)[C@@H](N)Cc1ccc(-c2cc(O[C@H](c3ccc(Cl)cc3-n3ccc(C)n3)C(F)(F)F)nc(N)n2)cc1
inactive: Potency [4] | Potency [5] | Potency [6] | Potency [7] | Potency [8] | outcome [9] | Potency [10] | outcome [11] | Potency [12]

CC1=C(/C=C/C(C)=C/C=C/C(C)=C\C(=O)O)C(C)(C)CCC1
inactive: Potency [14] | outcome [15] | Potency [4] | Potency [5] | Potency [6] | Potency [7] | Potency [8] | outcome [9] | Potency [10] | outcome [11] | Potency [12] | Potency [13]
-7.39%: activity change, negative = inhibition [13]

C[Se]CC[C@H](N)C(=O)O
inactive: Potency [4] | Potency [5] | Potency [6] | Potency [7] | Potency [8] | outcome [9] inactive [at 26.4 µM] | Potency [10] | outcome [11] | Potency [12]

Cc1cn([C@@H]2C[C@@H](O)[C@H](CO)O2)c(=O)[nH]c1=O
59.6%: growth, % of control [3]
92.6%: parasite growth remaining, % of DMSO control (lower = more inhibition) [2]
-18% and -32.2%: activity change, negative = inhibition [13]
inactive: Potency [4] | Potency [5] | Potency [6] | Potency [7] | Potency [8] | outcome [9] | Potency [10] | outcome [11]
93.3%: parasite growth, % of DMSO control [1]

C[C@@H](O)[C@H]1C(=O)N2C(C(=O)OCOC(=O)C(C)(C)C)=C(SC3CN(C4=NCCS4)C3)[C@H](C)[C@H]12
inactive: Potency [4] | Potency [5] | Potency [6] | Potency [7] | Potency [8] | outcome [9] | Potency [10] | outcome [11] | Potency [12]

COc1cc2c(c(OC)c1OC)-c1c(cc3c(c1OC)OCO3)C[C@H](C)[C@@](C)(O)C2
inactive: Potency [4] | Potency [5] | Potency [6] | Potency [7] | Potency [8] | outcome [9] | Potency [10] | outcome [11] | Potency [12]

CCC(NC(C)C)C(O)c1ccc(O)c(O)c1 (stereo not drawn)
-5.57%: activity change, negative = inhibition [13]
inactive: Potency [14] | outcome [15] | Potency [4] | Potency [5] | Potency [6] | Potency [7] | Potency [8] | outcome [9] | Potency [10] | outcome [11] | Potency [12]

NC[C@H]1O[C@H](O[C@H]2[C@@H](O)[C@@H](O[C@H]3O[C@H](CO)[C@@H](O)[C@H](N)[C@@H]3O)[C@H](N)C[C@@H]2N)[C@H](N)C[C@H]1O
inactive: Potency [4] | Potency [5] | Potency [6] | Potency [7] | activity change, negative = inhibition [8] -1.32% [at 11.4 µM] | outcome [9] inactive [at 11.4 µM] | outcome [10] inactive [at 11.4 µM] | outcome [11] inactive [at 11.4 µM] | outcome [12] inactive [at 11.3 µM]
-15.5% [at 11.3 µM]: activity change, negative = inhibition [13]

CO[C@H]1C(=O)[C@]2(C)[C@@H](OC)C[C@H]3OC[C@@]3(OC(C)=O)[C@H]2[C@H](OC(=O)c2ccccc2)[C@]2(O)C[C@H](OC(=O)[C@H](O)[C@@H](NC(=O)OC(C)(C)C)c3ccccc3)C(C)=C1C2(C)C
inactive: Potency [4] | Potency [5] | Potency [6] | Potency [7] | Potency [8] | outcome [9] | Potency [10] | outcome [11] | Potency [12]
-81.7%: activity change, negative = inhibition [13]

COc1cc(C)c(C=CC(C)=CC=CC(C)=CC(=O)O)c(C)c1C
inactive: Potency [4] | Potency [5] | Potency [6] | Potency [7] | Potency [8] | outcome [9] | Potency [10] | outcome [11]

CC(CC=O)CCCC(C)(C)O (stereo not drawn)
-11.7%: activity change, negative = inhibition [13]
inactive: Potency [4] | Potency [5] | Potency [6] | Potency [7] | Potency [8] | outcome [9] | Potency [10] | outcome [11] | Potency [12]

O=C(Nc1c(Cl)cncc1Cl)c1ccc(OC(F)F)c(OCC2CC2)c1
inactive: Potency [4] | Potency [5] | Potency [6] | Potency [7] | Potency [8] | outcome [9] | Potency [10] | outcome [11] | Potency [12]
-7.18%: activity change, negative = inhibition [13]

CC(C=CC=C(C)C=CC1=C(C)CCCC1(C)C)=CC=CC=C(C)C=CC=C(C)C=CC1=C(C)CCCC1(C)C
inactive: Potency [4] | Potency [5] | Potency [6] | Potency [7] | outcome [8] inactive [at 0.573 µM] | outcome [9] inactive [at 0.573 µM] | outcome [10] inactive [at 0.573 µM] | activity change, negative = cytotoxicity [11] 0.415% [at 0.573 µM] | outcome [12] inactive [at 0.702 µM]
-7.48% [at 0.702 µM]: activity change, negative = inhibition [13]

O=[N+]([O-])c1c(Cl)cccc1-c1c[nH]cc1Cl
inactive: Potency [4] | Potency [5] | Potency [6] | Potency [7] | outcome [9] | outcome [11]

CC(O)[C@H]1CC[C@H]2[C@@H]3CC[C@@H]4C[C@@H](O)CC[C@]4(C)[C@H]3CC[C@]12C (stereo partly drawn)
-11.6% [at 114 µM]: activity change, negative = inhibition [13]
inactive: Potency [4] | Potency [5] | Potency [6] | Potency [7] | outcome [9] inactive [at 114 µM] | Potency [10] | outcome [11] inactive [at 114 µM] | Potency [12]

O=C1CCCC(=O)C1C(=O)c1ccc(C(F)(F)F)cc1[N+](=O)[O-]
inactive: Potency [4] | Potency [5] | Potency [6] | Potency [7] | outcome [9] | Potency [10] | outcome [11] | Potency [12]
